Data reported in article PMC7862700, “An all-to-all approach to the identification of sequence-specific readers for epigenetic DNA modifications on cytosine”.

Key:
Assay in all cases: DAPPL (digital affinity profiling via proximity ligation, sequencing); 10 mM Tris-HCl pH 7.5, 50 mM NaCl, 1 mM DTT, 4% glycerol, room temperature, 30 min; GST-TFs on glutathione beads, 16-mer random dsDNA library, 0.1% formaldehyde crosslink after washing; high values mean tight binding
Details in all cases: protein: recombinant; tags: N-terminal GST; dsDNA, one strand shown
[1] = target: T1, FLI1 (Homo sapiens, UniProt Q01543 1-452)
T1 sequence: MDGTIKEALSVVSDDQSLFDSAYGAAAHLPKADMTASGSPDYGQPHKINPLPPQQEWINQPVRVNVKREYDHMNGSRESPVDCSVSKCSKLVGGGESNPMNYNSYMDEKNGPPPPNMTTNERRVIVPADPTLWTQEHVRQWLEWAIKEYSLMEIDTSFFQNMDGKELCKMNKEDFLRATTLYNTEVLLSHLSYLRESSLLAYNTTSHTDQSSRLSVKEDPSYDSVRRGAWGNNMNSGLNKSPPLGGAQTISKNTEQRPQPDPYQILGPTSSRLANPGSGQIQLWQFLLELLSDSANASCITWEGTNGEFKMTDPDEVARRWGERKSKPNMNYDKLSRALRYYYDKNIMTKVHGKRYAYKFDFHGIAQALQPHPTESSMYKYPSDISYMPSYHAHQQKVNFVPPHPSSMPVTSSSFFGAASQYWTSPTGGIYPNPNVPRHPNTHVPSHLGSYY
Summary of the method: (§1)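 After expression in yeast as GST fusions, human transcription factors were bound to glutathione beads, DNA-barcoded and mixed with a tag-only sample. The pools were incubated with 200 nmole of a 16-mer random double-stranded DNA library in Tris/NaCl/DTT/glycerol buffer (30 min, room temperature), washed and crosslinked with 0.1% formaldehyde. Proximity ligation with BsaI/T4 ligase ran for 1 h at 37 °C, before PCR amplification and sequencing on an Illumina NextSeq500. Binding signal is a hexamer's read frequency for a factor divided by its frequency for the tag-only sample.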

[2] = target: T2, ELK1 (Homo sapiens, UniProt P19419 1-428)
T2 sequence: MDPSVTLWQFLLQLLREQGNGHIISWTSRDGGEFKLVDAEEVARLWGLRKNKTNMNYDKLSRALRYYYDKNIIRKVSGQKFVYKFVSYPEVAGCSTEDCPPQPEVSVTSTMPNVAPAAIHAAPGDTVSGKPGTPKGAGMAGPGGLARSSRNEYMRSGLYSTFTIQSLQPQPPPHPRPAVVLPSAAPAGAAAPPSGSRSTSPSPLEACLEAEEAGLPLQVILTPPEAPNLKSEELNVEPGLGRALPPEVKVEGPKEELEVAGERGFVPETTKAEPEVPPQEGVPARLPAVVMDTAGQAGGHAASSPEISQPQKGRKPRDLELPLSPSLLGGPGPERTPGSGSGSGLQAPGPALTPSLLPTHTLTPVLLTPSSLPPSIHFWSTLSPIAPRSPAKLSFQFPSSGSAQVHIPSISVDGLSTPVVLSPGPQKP
Summary of the method: as §1

[3] = target: T3, GABPA (Homo sapiens, UniProt Q06546 1-454)
T3 sequence: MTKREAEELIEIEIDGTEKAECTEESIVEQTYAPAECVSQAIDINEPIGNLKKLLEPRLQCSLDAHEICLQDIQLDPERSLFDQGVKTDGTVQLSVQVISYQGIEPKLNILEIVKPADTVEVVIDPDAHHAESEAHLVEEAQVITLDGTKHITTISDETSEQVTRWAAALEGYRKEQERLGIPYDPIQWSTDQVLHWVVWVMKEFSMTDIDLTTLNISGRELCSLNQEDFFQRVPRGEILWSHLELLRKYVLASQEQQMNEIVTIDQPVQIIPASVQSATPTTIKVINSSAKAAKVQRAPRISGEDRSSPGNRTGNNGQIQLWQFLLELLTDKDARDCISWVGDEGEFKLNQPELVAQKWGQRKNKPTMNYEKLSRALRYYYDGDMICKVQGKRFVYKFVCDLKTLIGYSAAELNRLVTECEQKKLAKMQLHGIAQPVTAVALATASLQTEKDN
Summary of the method: as §1

[4] = target: T4, ERG (Homo sapiens, UniProt P11308 1-479)
T4 sequence: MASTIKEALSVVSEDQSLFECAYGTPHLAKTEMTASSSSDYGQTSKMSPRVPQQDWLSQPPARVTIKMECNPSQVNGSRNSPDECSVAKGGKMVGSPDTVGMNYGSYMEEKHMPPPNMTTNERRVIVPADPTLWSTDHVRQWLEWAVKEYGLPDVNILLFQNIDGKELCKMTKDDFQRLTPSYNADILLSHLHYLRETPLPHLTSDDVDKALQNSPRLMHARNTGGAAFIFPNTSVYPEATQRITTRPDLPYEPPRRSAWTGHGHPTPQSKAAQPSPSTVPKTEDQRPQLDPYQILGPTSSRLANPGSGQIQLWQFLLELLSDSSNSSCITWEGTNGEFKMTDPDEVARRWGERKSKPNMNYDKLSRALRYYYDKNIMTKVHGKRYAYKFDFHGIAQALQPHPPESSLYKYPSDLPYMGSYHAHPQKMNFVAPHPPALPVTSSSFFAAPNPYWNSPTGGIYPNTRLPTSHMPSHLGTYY
Summary of the method: as §1

[5] = target: ELF1 (Homo sapiens, UniProt P32519 1-619)
Chain of ELF1 (P32519 whole entry): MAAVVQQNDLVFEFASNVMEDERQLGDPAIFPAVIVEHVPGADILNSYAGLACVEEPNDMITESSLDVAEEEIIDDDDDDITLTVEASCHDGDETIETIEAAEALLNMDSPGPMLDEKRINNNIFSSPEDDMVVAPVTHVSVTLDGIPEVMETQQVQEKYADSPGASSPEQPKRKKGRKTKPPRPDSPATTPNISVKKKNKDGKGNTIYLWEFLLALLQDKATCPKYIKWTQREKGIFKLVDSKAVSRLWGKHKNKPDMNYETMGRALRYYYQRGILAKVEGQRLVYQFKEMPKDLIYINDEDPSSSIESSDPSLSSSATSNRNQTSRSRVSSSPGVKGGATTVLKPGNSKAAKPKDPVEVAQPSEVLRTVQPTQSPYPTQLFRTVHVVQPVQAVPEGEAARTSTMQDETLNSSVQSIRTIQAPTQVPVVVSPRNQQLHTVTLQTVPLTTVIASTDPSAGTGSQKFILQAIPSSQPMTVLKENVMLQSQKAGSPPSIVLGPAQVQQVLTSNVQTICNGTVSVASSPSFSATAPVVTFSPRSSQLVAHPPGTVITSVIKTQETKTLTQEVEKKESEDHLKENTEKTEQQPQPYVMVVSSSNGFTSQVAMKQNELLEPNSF
Summary of the method: as §1

[6] = target: T5, EHF (Homo sapiens, UniProt Q9NZC4 1-300)
T5 sequence: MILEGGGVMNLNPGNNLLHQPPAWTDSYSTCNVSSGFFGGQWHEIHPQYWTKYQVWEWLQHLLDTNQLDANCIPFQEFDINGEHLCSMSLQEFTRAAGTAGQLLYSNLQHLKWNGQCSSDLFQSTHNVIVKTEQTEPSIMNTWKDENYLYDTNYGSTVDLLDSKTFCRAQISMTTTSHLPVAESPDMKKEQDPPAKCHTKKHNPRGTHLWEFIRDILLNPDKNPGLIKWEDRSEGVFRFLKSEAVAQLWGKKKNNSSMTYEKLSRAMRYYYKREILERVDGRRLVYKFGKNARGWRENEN
Summary of the method: as §1

[7] = target: SPI1 (Homo sapiens, UniProt P17947 1-270)
Summary of the method: as §1

[8] = target: SPIB (Homo sapiens, UniProt Q01892 1-262)
Chain of SPIB (Q01892 whole entry): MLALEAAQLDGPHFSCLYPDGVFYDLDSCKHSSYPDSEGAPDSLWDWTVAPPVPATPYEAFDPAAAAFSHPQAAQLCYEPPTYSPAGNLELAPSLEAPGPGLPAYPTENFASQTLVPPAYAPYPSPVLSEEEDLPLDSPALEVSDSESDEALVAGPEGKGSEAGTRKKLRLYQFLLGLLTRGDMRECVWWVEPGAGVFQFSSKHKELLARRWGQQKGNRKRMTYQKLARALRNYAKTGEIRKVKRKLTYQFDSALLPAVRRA
Summary of the method: as §1

[9] = target: T6, ELK3 (Homo sapiens, UniProt P41970 1-407)
T6 sequence: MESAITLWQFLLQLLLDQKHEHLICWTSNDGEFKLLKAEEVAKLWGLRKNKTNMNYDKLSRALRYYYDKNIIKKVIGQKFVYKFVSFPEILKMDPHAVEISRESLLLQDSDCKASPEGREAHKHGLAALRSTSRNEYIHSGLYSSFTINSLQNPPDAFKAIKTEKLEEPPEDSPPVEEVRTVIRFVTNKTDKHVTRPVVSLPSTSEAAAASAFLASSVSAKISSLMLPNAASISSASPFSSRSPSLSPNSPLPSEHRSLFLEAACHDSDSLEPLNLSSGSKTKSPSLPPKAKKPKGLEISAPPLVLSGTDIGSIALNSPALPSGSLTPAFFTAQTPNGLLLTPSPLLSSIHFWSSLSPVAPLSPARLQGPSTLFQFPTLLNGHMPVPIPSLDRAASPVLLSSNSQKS
Summary of the method: as §1

Row | Sequence | binding signal [1] | binding signal [2] | binding signal [3] | binding signal [4] | binding signal [5] | binding signal [6] | binding signal [7] | binding signal [8] | binding signal [9]
1 | CACGTA | 1.1 fold enrichment (6-mer frequency, TF over GST control) | 1.18 fold enrichment (6-mer frequency, TF over GST control) | 1.23 fold enrichment (6-mer frequency, TF over GST control) | 1.1 fold enrichment (6-mer frequency, TF over GST control) | 1.13 fold enrichment (6-mer frequency, TF over GST control) | 1.11 fold enrichment (6-mer frequency, TF over GST control) | 1.12 fold enrichment (6-mer frequency, TF over GST control) | 1.17 fold enrichment (6-mer frequency, TF over GST control) | 1.12 fold enrichment (6-mer frequency, TF over GST control)
2 | ATTTAT | 1.41 fold enrichment (6-mer frequency, TF over GST control) | 1.48 fold enrichment (6-mer frequency, TF over GST control) | 1.35 fold enrichment (6-mer frequency, TF over GST control) | 1.33 fold enrichment (6-mer frequency, TF over GST control) | 1.32 fold enrichment (6-mer frequency, TF over GST control) | 1.45 fold enrichment (6-mer frequency, TF over GST control) | 1.43 fold enrichment (6-mer frequency, TF over GST control) | 1.46 fold enrichment (6-mer frequency, TF over GST control) | 1.49 fold enrichment (6-mer frequency, TF over GST control)
3 | CCTAAA | 1.35 fold enrichment (6-mer frequency, TF over GST control) | 1.26 fold enrichment (6-mer frequency, TF over GST control) | 1.25 fold enrichment (6-mer frequency, TF over GST control) | 1.37 fold enrichment (6-mer frequency, TF over GST control) | 1.34 fold enrichment (6-mer frequency, TF over GST control) | 1.28 fold enrichment (6-mer frequency, TF over GST control) | 1.25 fold enrichment (6-mer frequency, TF over GST control) | 1.26 fold enrichment (6-mer frequency, TF over GST control) | 1.4 fold enrichment (6-mer frequency, TF over GST control)
4 | ATTGCG | 1.33 fold enrichment (6-mer frequency, TF over GST control) | 1.06 fold enrichment (6-mer frequency, TF over GST control) | 1.3 fold enrichment (6-mer frequency, TF over GST control) | 1.16 fold enrichment (6-mer frequency, TF over GST control) | 1.27 fold enrichment (6-mer frequency, TF over GST control) | 1.28 fold enrichment (6-mer frequency, TF over GST control) | 1.44 fold enrichment (6-mer frequency, TF over GST control) | 1.1 fold enrichment (6-mer frequency, TF over GST control) | 1.27 fold enrichment (6-mer frequency, TF over GST control)
5 | TTTGAT | 1.37 fold enrichment (6-mer frequency, TF over GST control) | 1.36 fold enrichment (6-mer frequency, TF over GST control) | 1.26 fold enrichment (6-mer frequency, TF over GST control) | 1.3 fold enrichment (6-mer frequency, TF over GST control) | 1.23 fold enrichment (6-mer frequency, TF over GST control) | 1.25 fold enrichment (6-mer frequency, TF over GST control) | 1.22 fold enrichment (6-mer frequency, TF over GST control) | 1.31 fold enrichment (6-mer frequency, TF over GST control) | 1.12 fold enrichment (6-mer frequency, TF over GST control)
6 | CTACCA | 1.27 fold enrichment (6-mer frequency, TF over GST control) | 1.27 fold enrichment (6-mer frequency, TF over GST control) | 1.42 fold enrichment (6-mer frequency, TF over GST control) | 1.29 fold enrichment (6-mer frequency, TF over GST control) | 1.39 fold enrichment (6-mer frequency, TF over GST control) | 1.22 fold enrichment (6-mer frequency, TF over GST control) | 1.26 fold enrichment (6-mer frequency, TF over GST control) | 1.23 fold enrichment (6-mer frequency, TF over GST control) | 1.16 fold enrichment (6-mer frequency, TF over GST control)
7 | CTTTAT | 1.19 fold enrichment (6-mer frequency, TF over GST control) | 1.19 fold enrichment (6-mer frequency, TF over GST control) | 1.18 fold enrichment (6-mer frequency, TF over GST control) | 1.16 fold enrichment (6-mer frequency, TF over GST control) | 1.17 fold enrichment (6-mer frequency, TF over GST control) | 1.34 fold enrichment (6-mer frequency, TF over GST control) | 1.25 fold enrichment (6-mer frequency, TF over GST control) | 1.19 fold enrichment (6-mer frequency, TF over GST control) | 1.25 fold enrichment (6-mer frequency, TF over GST control)
